Lmaj promast – inhibitors of Leishmania major promastigote growth; Leishmania major promastigotes, resazurin fluorescence viability; inhibition, % at 10 µM; hit rate 9% among 200,000; AID 1063; in the data active = inhibition above about 50%;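 also: promastigotes grown with compound for 44 hours at 28 °C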
HCT116 PTEN-null – suppresses growth of cells with PTEN deletion. HCT116 PTEN-null viability, CellTiter-Glo, 60 h; hits give low values. viability, % at 10 µM. hit rate 1.2% among 140,000;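 active = viability at or below a set limit, 4 SD under the median of all tested compounds, cut at about 3.7% in these data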;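 also: PTEN knockout HCT116 line with beta catenin targeted HCT116 as companion control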
bCat KO growth – beta-catenin-lacking colon tumor cell growth suppression; HCT116 beta-catenin knockout viability, CellTiter-Glo, 60 h; hits give low values; viability, % at 10 µM; hit rate 1.5% among 140,000;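 active = viability at or under a set limit, the compound median less 4 SD, cut at about 6% in these data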
p97 inhibitor – blocks human p97 ATPase activity | P55072 | recombinant p97 ATPase, Kinase-Glo ATP luminescence, 3 h | inhibition, % at 8 µM | hit rate 0.42% among 220,000 | AID 1481; in the data active = inhibition above about 15%
INS promoter inh – TRM-6 insulin promoter activity inhibition. TRM-6 cells (human fetal islet line), insulin promoter-eGFP reporter, imaging; reporter expression induced with tamoxifen. inhibition, % at 2 µM. hit rate 0.9% among 130,000. AID 1273;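 active = inhibition above the mean plus 3 SD, with well images judged a real hit on visual review, cut at about 60% in these data, passing the limit was not always enough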
ROMK primary – modulators of human ROMK potassium channel. B-score at 10 µM. P48048. Tet-inducible ROMK, thallium flux fluorescence; actives lie on both sides. hit rate 2% among 130,000. AID 1918;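 active = signal ratio slope over the read window, or its plate-corrected B-score, at least 3 SD from the plate mean, either direction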;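 also: B-score of the F/F0 ratio slope over 7 to 12 s after thallium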
Target sequence (P48048 whole entry, looked up): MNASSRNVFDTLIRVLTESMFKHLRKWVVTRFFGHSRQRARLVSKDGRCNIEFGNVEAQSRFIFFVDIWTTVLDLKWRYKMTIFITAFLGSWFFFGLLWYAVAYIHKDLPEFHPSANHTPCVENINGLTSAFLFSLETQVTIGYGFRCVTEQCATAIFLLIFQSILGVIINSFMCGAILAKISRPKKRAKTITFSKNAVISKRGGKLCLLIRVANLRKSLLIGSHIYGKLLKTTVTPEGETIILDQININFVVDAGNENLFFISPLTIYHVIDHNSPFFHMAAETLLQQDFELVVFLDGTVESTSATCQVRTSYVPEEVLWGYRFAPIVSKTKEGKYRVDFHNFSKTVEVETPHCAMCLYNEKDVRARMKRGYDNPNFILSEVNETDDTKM
Numbers stand for hits. Shown are actives, neighbours in structure and some others; about 10% of the full set was active somewhere.

`CCOC(=O)/C(=C/c1ccco1)NC(=O)c1ccc(Br)o1` gave Lmaj promast inactive, p97 inhibitor inactive and ROMK primary inactive.
For CN(c1cccc(NC(=O)CSc2ccc(Cl)cc2)c1)S(C)(=O)=O the results were Lmaj promast 74, HCT116 PTEN-null inactive, bCat KO growth inactive, p97 inhibitor inactive, INS promoter inh inactive and ROMK primary inactive.
`CCOc1ccccc1C(=O)Nc1ccccc1O` gave Lmaj promast 71, HCT116 PTEN-null inactive, bCat KO growth inactive, p97 inhibitor inactive, INS promoter inh inactive and ROMK primary inactive.
`Cc1ccccc1Nc1nc(-c2sc(NC(=O)c3ccco3)nc2C)cs1` gave Lmaj promast inactive, HCT116 PTEN-null inactive, bCat KO growth inactive, p97 inhibitor inactive and INS promoter inh inactive.
Screening COc1cc(CN2CCN(Cc3ccc(SC)cc3)CC2)cc(OC)c1O returned Lmaj promast 88, p97 inhibitor inactive and ROMK primary inactive.
Screening Cc1nn(C2CCS(=O)(=O)C2)c(Cl)c1/C=C/C(=O)OCC(=O)Nc1ccccc1OC(F)F (centres undefined) returned Lmaj promast 51, HCT116 PTEN-null inactive, bCat KO growth inactive, p97 inhibitor inactive, INS promoter inh 66 and ROMK primary inactive.
`Cn1c(NCc2c(O)ccc3ccccc23)nc2ccccc21` gave Lmaj promast 100, HCT116 PTEN-null inactive, bCat KO growth inactive, p97 inhibitor inactive, INS promoter inh inactive and ROMK primary inactive.
For CCc1ccc(OCCn2cccn2)cc1 the results were Lmaj promast inactive, p97 inhibitor inactive and ROMK primary inactive.
Screening O=C(Cn1cc2c(n1)CCCCC2)NCc1cccs1 returned Lmaj promast inactive and p97 inhibitor inactive.
`CC(C)(C)n1ncc2c(=O)n(CC(=O)NCc3ccco3)cnc21` gave Lmaj promast inactive, HCT116 PTEN-null inactive, bCat KO growth inactive, p97 inhibitor inactive and INS promoter inh inactive.
Screening CC(C)C1CC(CCN)(Cc2ccccc2)CCO1 (centres undefined) returned Lmaj promast inactive, p97 inhibitor inactive, INS promoter inh inactive and ROMK primary inactive.
O=C(NC1CCCCC1)C1CC(=O)N(c2cccc([N+](=O)[O-])c2)C1 (centres undefined) was read as Lmaj promast inactive, p97 inhibitor inactive and ROMK primary inactive.
For Cc1ccc(-c2nc3ccccc3n3c(C)nnc23)cc1 the results were Lmaj promast inactive, HCT116 PTEN-null inactive, bCat KO growth inactive, p97 inhibitor inactive and ROMK primary inactive.
For Cc1ccc(NC(=O)CN2C(=O)NC(Cc3ccccc3)C2=O)c(Br)c1 (centres undefined) the results were Lmaj promast inactive, p97 inhibitor inactive and ROMK primary inactive.
For Cc1ccc(-n2c(C)cc(/C([O-])=C(/C(=S)Nc3ccc(F)c(Cl)c3)[n+]3ccccc3)c2C)cc1 the results were Lmaj promast 91, HCT116 PTEN-null inactive, bCat KO growth inactive, p97 inhibitor inactive and ROMK primary inactive.
Screening O=S(=O)(Nc1nc2ccccc2[nH]1)c1ccc(Cl)cc1 returned Lmaj promast 57, HCT116 PTEN-null inactive, bCat KO growth inactive, p97 inhibitor inactive and ROMK primary inactive.
`CCOC(=O)c1c(-n2c(C)cc(C=O)c2C)sc2c1CCCC2` gave Lmaj promast 96.0, HCT116 PTEN-null inactive, bCat KO growth inactive and p97 inhibitor inactive.
For CCCCN(CC)CCCNC(=S)Nc1ccc2nc(N3CCN(C)CC3)cc(C)c2c1 the results were Lmaj promast 56, p97 inhibitor inactive and ROMK primary inactive.
`Cc1cccc(NC(=S)N2CCC(N(C)CC3CCCO3)CC2)c1` (centres undefined) gave Lmaj promast 86, p97 inhibitor inactive and INS promoter inh inactive.
`O=C(CN(C(=O)CCC(=O)Nc1nccs1)c1ccc(F)cc1)NCc1ccco1` gave Lmaj promast inactive, HCT116 PTEN-null inactive, bCat KO growth inactive and p97 inhibitor inactive.
Screening O=C(CN(c1ccc2c(c1)OCCO2)S(=O)(=O)c1ccccc1)NCc1ccc(Cl)cc1 returned Lmaj promast 98, HCT116 PTEN-null inactive, bCat KO growth inactive, p97 inhibitor inactive, INS promoter inh inactive and ROMK primary inactive.
Screening N=C1S/C(=C\c2ccco2)C(=O)N1c1ccc2c(c1)OCO2 returned Lmaj promast inactive, p97 inhibitor inactive and ROMK primary inactive.
`Cc1ccc2nc(C3CCCN(C(=S)Nc4cccc(C)c4C)C3)[nH]c2c1` (centres undefined) gave Lmaj promast 82, HCT116 PTEN-null inactive, bCat KO growth inactive, p97 inhibitor inactive and INS promoter inh inactive.
For COc1ccc(CN=C2NC(=O)CC(C(=O)Nc3ccc([N+](=O)[O-])cc3C)S2)cc1 (centres undefined) the results were Lmaj promast 86, HCT116 PTEN-null inactive, bCat KO growth inactive, p97 inhibitor inactive and INS promoter inh inactive.
For O=C1c2ccccc2C(=O)c2c1ccc1c(=O)n(C3CCCCC3)[nH]c21 the results were Lmaj promast 99, HCT116 PTEN-null inactive, bCat KO growth inactive, p97 inhibitor inactive, INS promoter inh inactive and ROMK primary inactive.
Screening O=C(c1ccc(S(=O)(=O)N2CCCCCC2)cc1)N(c1ccccn1)C1CCCCC1 returned Lmaj promast 56, p97 inhibitor inactive and ROMK primary inactive.
For O=C(N/N=C/c1ccccn1)c1cc(-c2ccncc2)nc2ccccc12 the results were Lmaj promast inactive, HCT116 PTEN-null inactive, bCat KO growth inactive, p97 inhibitor inactive, INS promoter inh inactive and ROMK primary inactive.
Screening Cc1ccc2nc(SCC(=O)NNC(=O)c3ccccc3)[nH]c2c1 returned Lmaj promast inactive, HCT116 PTEN-null inactive, bCat KO growth inactive, p97 inhibitor inactive, INS promoter inh inactive and ROMK primary inactive.
`COC(=O)c1c(C)c2c(C)cc3ccccn3c-2c1C(=O)OC` gave Lmaj promast inactive, HCT116 PTEN-null inactive, bCat KO growth inactive, p97 inhibitor inactive, INS promoter inh inactive and ROMK primary inactive.
Screening CCC1=NN(C(=O)Cc2ccc(OC)c(OC)c2)C(O)(C(F)(F)F)C1 (centres undefined) returned Lmaj promast inactive, HCT116 PTEN-null inactive, bCat KO growth inactive, p97 inhibitor inactive and INS promoter inh inactive.
For O=C(NCC(O)CN1CCOCC1)c1ccc([N+](=O)[O-])cc1 (centres undefined) the results were Lmaj promast inactive, p97 inhibitor inactive and ROMK primary inactive.
`Cc1ccc(NC(=O)COC(=O)C2CC(=O)N(Cc3ccccc3)C2)cc1S(=O)(=O)N(C)C` (centres undefined) gave Lmaj promast inactive, p97 inhibitor inactive and ROMK primary inactive.
For O=C(COC(=O)C1Cc2ccccc2CN1C(=O)c1ccccc1Cl)Nc1ccc(N2CCOCC2)cc1 (centres undefined) the results were Lmaj promast 77, HCT116 PTEN-null inactive, bCat KO growth inactive, p97 inhibitor inactive, INS promoter inh inactive and ROMK primary inactive.
CN(C)c1ccc(/C=C/c2ccc3c4ccccc4ccc3[n+]2-c2ccccc2)cc1 was read as Lmaj promast 100, p97 inhibitor inactive and ROMK primary inactive.
For CC1(C(=O)NC(=S)N(CCC#N)c2ccccc2)CC1(Cl)Cl (centres undefined) the results were Lmaj promast inactive, HCT116 PTEN-null inactive, bCat KO growth inactive, p97 inhibitor inactive and ROMK primary inactive.
